Screening data (PubChem BioAssay)
D2 PAM-1: Beta-Arrestin HTS for Positive Allosteric Modulators of the Human D2 Dopamine Receptor: Potentiators | DiscoveRx D2 beta-arrestin cells, luminescence, 90 min; 100% = 57 uM dopamine signal | 360,000 compounds, 0.23% hits | potentiation, % (concentration not given with the values); in the data active means potentiation above about 50%; inconclusive means mostly about 30% to 49%
Target sequence (P14416 whole entry, looked up): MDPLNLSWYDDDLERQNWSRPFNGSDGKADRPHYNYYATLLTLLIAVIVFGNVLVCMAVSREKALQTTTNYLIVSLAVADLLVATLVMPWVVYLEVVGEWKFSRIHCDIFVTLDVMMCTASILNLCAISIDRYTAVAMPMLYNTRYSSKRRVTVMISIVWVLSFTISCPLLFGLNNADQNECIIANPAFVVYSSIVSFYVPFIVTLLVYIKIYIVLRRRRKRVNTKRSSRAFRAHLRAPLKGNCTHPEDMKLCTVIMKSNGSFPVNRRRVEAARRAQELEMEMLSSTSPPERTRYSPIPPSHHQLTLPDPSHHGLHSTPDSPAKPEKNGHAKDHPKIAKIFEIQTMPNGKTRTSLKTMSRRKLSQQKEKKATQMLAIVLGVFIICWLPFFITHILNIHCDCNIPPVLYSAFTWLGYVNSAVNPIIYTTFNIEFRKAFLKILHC
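D2 cells co-treated with compound plus 50 nM dopamine (EC20) for 90 min at 37 deg C to detect potentiation. Beta-arrestin recruitment was read as enzyme-fragment luminescence after 1 h at ambient temperature. Full response was set by 57 uM dopamine.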
D2 ag-1: Beta-Arrestin HTS for Positive Allosteric Modulators of the Human D2 Dopamine Receptor: Agonists; DiscoveRx PathHunter D2 beta-arrestin, luminescence, 90 min; 100% = 57 uM dopamine signal; AID 624465, 2012; activation, % (concentration not given with the values); D(2) dopamine receptor (Homo sapiens), P14416; 360,000 compounds, 0.084% hits; in the data active means activation above about 40%; inconclusive means between about 15% and that limit
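Agonist mode: compounds alone added to overnight-plated D2 PathHunter cells for 90 min at 37 C, with 57 uM final dopamine (EC100) defining full response. Beta-arrestin recruitment detected by chemiluminescent reagent, read after 1 h at ambient temperature.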
D2 PAM-2: HTS Assay for Positive Allosteric Modulators of the Human D2 Dopamine Receptor: Primary Screen for Potentiators; HEK293 T-REx D2, calcium flux, EC20 dopamine potentiation; D(2) dopamine receptor (Homo sapiens), P14416; 340,000 compounds, 0.34% hits; potentiation, % at 10 µM;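 active means potentiation over 3 SD above the plate norm, cut at about 30% in these data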
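Tetracycline-induced HEK293 T-REx cells force-coupled to calcium signalling expressed D2; compounds were pin-added after a 10 s baseline, read kinetically 180 s, then an EC20 dopamine challenge followed with a further 180 s calcium read.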
D2 ag-2: HTS Assay for Allosteric Agonists of the Human D2 Dopamine Receptor: Primary Screen for Agonists. 340,000 compounds, 0.53% hits. D(2) dopamine receptor (Homo sapiens), P14416. HEK293 T-REx D2 cells, calcium flux agonist mode. activation, % at 2 µM;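 active means activation over 3 SD above normal in the single-dose calcium agonist read, cut at about 30% in these data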
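In this primary screen, compounds producing a positive calcium signal within 180 s of addition to tetracycline-induced, force-coupled HEK293 Trex D2 cells are flagged; cells are dye-loaded with a no-wash calcium kit beforehand.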
D2 antag: HTS Assay for Allosteric Antagonists of the Human D2 Dopamine Receptor: Primary Screen for Antagonists. inhibition, % at 10 µM. 340,000 compounds, 2% hits. HEK293 TREx D2 cells, calcium flux, dopamine EC80; in the data active means inhibition above about 30%; inactive means below that, where a call was filed
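Inhibition of EC80 dopamine-driven calcium flux, recorded kinetically, defines activity here; cells are a tetracycline-induced HEK293 T-REx line expressing force-coupled D2.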
Hits are given with their value; i = inactive; ? = inconclusive; nt = no result given. Sampled rows, rich in hits. Any-hit rate of the full collection: about 2.4%.

SMILES	D2 PAM-1	D2 ag-1	D2 PAM-2	D2 ag-2	D2 antag
COc1ccccc1N1CCN(C2CCCN(Cc3ccccc3OCCO)C2)CC1 (stereo unspecified)	i	i	i	i	i
COc1ccc(Nc2ncc3c(n2)CC(c2ccc(OC)cc2)CC3=O)cc1 (stereo unspecified)	i	i	nt	i	i
O=C(O)CN=C1CC(c2ccccc2)CC(=O)/C1=C(/O)CCCN1C(=O)c2ccccc2C1=O (stereo unspecified)	i	i	31	i	i
CC1=C(CC(=O)c2ccc(Cl)cc2)C(=O)c2ccccc2C1=O	55.1	i	nt	nt	nt
N/C(=N\OC(=O)c1ccc([N+](=O)[O-])cc1)c1cccnc1	i	i	i	i	i
Cc1ccc(NC(=O)N2CC3CCCN3c3ccccc32)c(C)c1 (stereo unspecified)	nt	nt	i	nt	nt
COc1ccc(C2=NN(C(=O)CSc3nc(=O)n4cc(C)ccc4n3)C(c3ccc(C)cc3)C2)cc1 (stereo unspecified)	i	i	i	i	41
CCN(CCNC(=O)c1ccc(CSc2nc3ccncc3[nH]2)cc1)c1ccccc1	i	i	nt	nt	nt
O=C(CN1C(=O)CCc2cc(S(=O)(=O)N3CCOCC3)ccc21)NCc1ccc(Cl)cc1	nt	nt	i	i	nt
CC(C)OC(=O)c1c2c(n3ccccc13)C(=O)c1ccccc1C2=O	i	?	i	68.8	i
CC(=O)Nc1ccc(C(=O)Nc2ccc(S(=O)(=O)N3CCOCC3)cc2)cc1	i	i	i	i	i
COC(=O)c1ccc(CNC(=O)c2ccc3c(c2)NC(=O)CS3)cc1	i	i	i	i	37
COc1ccc(CCn2c(C3CCCCC3)nc3c(c(=O)c4ccccc4n3C)c2=O)cc1	i	i	i	i	i
Oc1c(C(c2ccccc2Cl)N2CCN(Cc3ccccc3)CC2)sc2nc(-c3ccco3)nn12 (stereo unspecified)	nt	nt	i	i	nt
COc1ccccc1C(CNC(=O)c1ccc(-c2ccccc2Cl)o1)N1CCCC1 (stereo unspecified)	i	i	i	i	i
COc1ccc(OC)c(-c2nn(-c3ccccc3)cc2C(=O)NCC(c2ccco2)N2CCCC2)c1 (stereo unspecified)	i	i	i	i	36.5
N#C/C(=C\c1ccccc1C(F)(F)F)C(=O)Nc1ccccc1	i	i	i	i	i
COCCNCCOc1ccccc1-c1ccccc1	i	i	i	i	i
O=C(Nc1ccc(Cl)cc1)NC1CCCC1Cc1ccco1 (stereo unspecified)	i	i	i	i	53.4
Cc1cccc(Cn2c(C(C)(C)C)cc3cccnc32)c1	i	i	i	i	45
COc1ccc(C(=O)NNC(=S)NC(=O)C(C)(C)C)cc1	i	i	i	92	62
CC1Cc2ccccc2N1C(=O)C12CCC(C)(C(=O)C1)C2(C)C (stereo unspecified)	i	i	nt	i	32
Cc1ccccc1-c1noc(N)c1C#N	76.0	i	i	i	i
CC(C)OC(=O)c1ccc(NC(=O)c2cncc(Br)c2)cc1	i	i	i	i	45
Cc1ccc(S(=O)(=O)c2cn(Cc3cccc(F)c3)c3cc(N4CCCC4)c(F)cc3c2=O)cc1	nt	nt	i	i	nt
SMILES	D2 PAM-1	D2 ag-1	D2 PAM-2	D2 ag-2	D2 antag
Cc1ccccc1Cn1cnc2c(NS(C)(=O)=O)c(C)c(C)cc21	i	i	i	i	35
COc1cc(OC)cc(C(=O)N2CCC(N3CCCCCC3)CC2)c1	i	i	38	i	i
O=C(Nc1ccccc1)c1ccc(NCCN2C(=O)CCC2=O)c([N+](=O)[O-])c1	i	i	i	i	58.6
C=CCNC(=O)c1oc2ccc(S(=O)(=O)N3CCC4(CC3)OCCO4)cc2c1C	i	i	33	i	i
COc1ccc(C(CNC(=O)C(C)Oc2ccc(Br)cc2)N2CCCCC2)cc1 (stereo unspecified)	i	i	i	i	78.1
COc1ccc(-c2nc3ccc([N+](=O)[O-])cc3[nH]2)cc1	i	i	i	i	i
CS(=O)(=O)N1CCCC(C(=O)NCCCN2CCN(Cc3ccccc3)CC2)C1 (stereo unspecified)	i	i	i	i	i
CCOc1cc(/C=N/NC(=O)c2ccc(N(C)S(=O)(=O)c3ccccc3)cc2)ccc1OC	i	i	i	i	31
CC(=O)c1ccc(OC(=O)c2c(-c3ccccc3Cl)noc2C)cc1	nt	nt	i	i	nt
COc1c(C)cc(Br)cc1C(=O)Nc1ccccc1C	i	i	i	i	i
Cc1[nH]c(=O)c(S(=O)(=O)c2ccccc2)c(C)c1Cl	i	i	i	i	i
O=C(Nc1ccc(F)c(F)c1)C1CCN(S(=O)(=O)c2cccc3nonc23)CC1	i	i	30	i	i
Nc1c(C(=O)c2ccccc2)sc2nsc(SCCN3CCOCC3)c12	i	i	i	32	i
Cc1cccc(NS(=O)(=O)c2cc3c(cc2C)n(C)c(=O)c(=O)n3C)c1	i	i	i	36	i
CCC(=O)Nc1ccc(N/C(N)=N/c2nc(C)cc(C)n2)cc1	i	i	i	i	i
CC1CN(C(=O)Nc2ccc(C(=O)NCc3cccc(F)c3)cc2)c2ccccc2S1 (stereo unspecified)	nt	nt	i	i	nt
CCc1ccc(NC(=O)c2cnn3ccccc23)cc1	i	i	i	i	42
COc1ccc(C(=O)NCCc2nnc3ccc(SCC(=O)NCc4ccccc4)nn23)cc1	?	i	i	i	i
COc1cc(C(=O)NCc2nc3cccnc3n2Cc2ccc(C)cc2)cc(OC)c1OC	nt	nt	i	i	nt
Cn1cc(-c2nnnn2-c2ccc(Cl)cc2)c(=O)c2ccccc21	i	i	i	i	i
Cc1nc(Cl)sc1C(=O)Nc1ccccc1	i	i	i	i	i
Cc1ccc2nc3c(cc(C#N)c(=O)n3-c3nnc(SCc4ccc(F)cc4)s3)c(=O)n2c1	nt	nt	i	i	nt
O=C(NCCS(=O)(=O)N1CCN(c2cccc(Cl)c2)CC1)C(c1ccccc1)c1ccccc1	nt	nt	i	i	nt
CC1=C(C(=O)Nc2cccc(C(=O)NC(C)C)c2)SCCO1	i	i	i	i	i
COCCn1nnnc1C(c1ccc(O)c(OC)c1)N1CCc2ccccc2C1 (stereo unspecified)	i	i	i	i	43.6
SMILES	D2 PAM-1	D2 ag-1	D2 PAM-2	D2 ag-2	D2 antag
CN(CCCCOc1ccc(F)cc1)Cc1ccccc1	i	i	i	i	33
Cc1ccc(-c2nnc(SCC(=O)NC(C)(C)C)nc2-c2ccc(C)cc2)cc1	nt	nt	i	i	nt
Cc1ccc(N(Cc2ccccc2)C(=O)c2ccc(F)c(S(=O)(=O)N3CCOCC3)c2)cc1	i	i	i	i	59
O=C(COC(=O)CNS(=O)(=O)c1ccc2ccccc2c1)Nc1ccccc1Sc1ccccc1	i	i	i	34.5	i
O=C(Nc1ccc(F)cc1)NC1CCN(Cc2ccccc2)CC1	i	i	i	i	52.9
C=CCc1ccccc1OCC(O)CN1CCN(Cc2ccc3c(c2)OCO3)CC1 (stereo unspecified)	i	i	i	i	64
O=C(CN(c1cc(C(F)(F)F)ccc1Cl)S(=O)(=O)c1ccccc1)NCCc1ccccc1	nt	nt	i	i	nt
